The nature of assay [1]: qHTS for Inhibitors of Plasmodium falciparum (DD2) proliferation (AID 504314).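 Also: parasite DNA measured by SYBR Green fluorescence after red cell lysis.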 The essentials: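 Parasite proliferation measured as SYBR Green signal from Plasmodium DNA, mature erythrocytes lacking DNA. 72 h incubation, 37C; activity scaled between vehicle and 0.29 uM artemisinin, with correction from vehicle-only plates.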
For orientation: qHTS replaces the single test concentration by a dilution series.

The nature of assay [2]: qHTS for Inhibitors of Plasmodium falciparum (GB4) proliferation (AID 504315). Also: nearly all actives have a fitted effect of over 50% in size. The method in brief: (§1)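 Parasite growth measured as SYBR Green DNA fluorescence (ex 485, em 535 nm) after overnight lysis following 72 h culture at 37 °C, 0.3% parasitemia, 2.5% hematocrit. Values normalized against DMSO and 0.29 uM artemisinin controls, with plate-stack correction.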
Assay [3] in a line: qHTS for Inhibitors of Plasmodium falciparum (HB3) proliferation (AID 504318). Also: nearly all actives have a fitted effect of over 60% in size. Also: potency is read from the fitted curve at half-maximal effect. The essentials: as §1
Assay [4] is described as follows: qHTS for Inhibitors of Plasmodium falciparum (CP250) proliferation (AID 504320). The method in brief:
as §1

The nature of assay [5]: qHTS for Inhibitors of Plasmodium falciparum (7G8) proliferation (AID 504316). Also: potency is read from the fitted curve at half-maximal effect; nearly all actives have a fitted effect of over 65% in size. The method in brief:
as §1

The structures appear in SMILES notation. Inconclusive results are not listed. Activity calls are given as the source filed them. Calls follow the shape of the dose curve; as a rule, active = well fitted curve in the direction sought with a large enough effect; inconclusive = small, poorly fitted or top-dose-only effect, or another doubt; inactive = no such curve, though single readings can be large; an effect the other way counts as inactive or inconclusive.

On to `CCN(CC)CCCN1C=C2C(=O)C(C)(OC(=O)CCC(=O)OC)C(=O)C(Br)=C2C=C1c1ccc(OC)cc1` (centres undefined), for which the Potency entry in assay [1], in assay [2], in assay [3] and in assay [4] was “inactive” throughout.
`CC1(OC(=O)CCc2ccccc2)C(=O)C=C2C=C(c3ccc(C#N)cc3)N(C3CCCC3)C=C2C1=O` (centres undefined): the Potency entry in assay [1], in assay [2] and in assay [4] was “inactive” each time.
Consider `COC(=O)C1=C(C(=O)OC)[C@@H]2N(C)c3ccc(OC)cc3[C@@]23C[C@@H](C(=O)OC)N(S(=O)(=O)c2ccc4c(c2)OCCN4C)C3=N1`, for which the Potency result in assay [1], in assay [2] and in assay [4] was “inactive” each time.
As for `COC(=O)C1=C(C(=O)OC)[C@@H]2Nc3ccccc3[C@@]23C[C@@H](C(=O)OC)N(C(=O)c2cc(C)oc2C)C3=N1`, the Potency result in assay [1] and in assay [4] was “inactive” throughout. The Potency in assay [5] and in assay [3] was 1.69 µM (active) throughout.

(Values after PubChem BioAssay (NCATS).)
